# Compound activity as filed in PubChem BioAssay.
# T cruzi growth-1: T. cruzi proliferation inhibition; AID 624255; inhibition, % at 8.34 µM; T. cruzi beta-gal in NIH3T3, GalScreen luminescence, 90 h; actives 5.9% (n = 77,000);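 active = mean inhibition above about 93%, with at least 55% of replicates each passing it, limit read from the data, passing the limit was not always enough; inconclusive = only one of those two conditions holds; inactive = neither condition holds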
# Pf Dd2 inh: blocks growth of Plasmodium falciparum Dd2 parasites | P. falciparum Dd2 growth, SYBR Green, 72 h; stronger effect = lower value | activity change, % at 10 µM | actives 2.3% (n = 94,000) | AID 1159554; in the data active = activity change below about -80%; inconclusive = no clear call, values can overlap the other calls
# C diff HTS: blocks growth of Clostridium difficile; growth activity, negative = inhibition, % at 16 µg/mL (by protocol); actives 0.25% (n = 86,000); AID 1259249; Clostridium difficile clinical isolate growth, OD600, 24 h; stronger effect = lower value;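 active = mean growth activity at or below -80% and every replicate also at or below -80%; inconclusive = mean at or below -80% but some replicate above -80%; inactive = mean growth activity above -80%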;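 note: 0% = DMSO wells and -100% = levofloxacin 16 µg/mL wells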
# T cruzi growth-2: Trypanosoma cruzi proliferation inhibition. shares compounds with T cruzi growth-1. T. cruzi beta-gal in NIH3T3, GalScreen luminescence, 90 h. inhibition, % at 8.35 µM. actives 72% (n = 5,600);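 active = mean replicate inhibition above about 95% and at least 55% of replicates individually reaching it, limit read from the data; inconclusive = only one of the two criteria is met; inactive = neither criterion is met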
# T cruzi growth-3: blocks T. cruzi growth in NIH3T3 host cells. shares compounds with T cruzi growth-1. actives 21% (n = 5,600). AID 651740. T. cruzi beta-gal in NIH3T3, GalScreen luminescence, 90 h. inhibition, % at 2.09 µM;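 active = mean inhibition above about 95%, with at least 55% of replicates also reaching it, limit read from the data; inconclusive = meets just one of the two conditions; inactive = meets neither condition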;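 note: plate controls were neutral control median for no effect and positive control median for full effect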
# 3T3 cytotox: cytotoxicity in mouse NIH/3T3 fibroblasts | shares compounds with T cruzi growth-1 | NIH/3T3 viability, CellTiter-Glo ATP luminescence, 90 h | cytotoxicity (signal decrease), % at 8.35 µM | actives 14% (n = 5,600);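 active = mean signal decrease across replicates above about 35% based on untreated-well scatter, with enough replicates individually passing, limit read from the data; inconclusive = no rule stated though some were filed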;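 note: 0% = median of neutral control wells and 100% = median of positive control wells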
# 3T3 cytotox 2: cytotoxicity in mouse NIH/3T3 fibroblasts; shares compounds with T cruzi growth-1; NIH/3T3 viability, CellTiter-Glo ATP luminescence, 90 h; inhibition, % at 24.9 µM; actives 56% (n = 5,600);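 active = mean loss of cell viability signal at or above a set limit, and enough replicates individually reaching it; inconclusive = meets only the mean limit or only the replicate share; inactive = meets neither condition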;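 note: 0% = median of neutral control wells and 100% = median of positive control wells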
# Starred values were filed as active, the others as inactive; ? = inconclusive; . = not tested or not shown; + = active, no number. Compounds with a hit are over-represented: about 6.8% of the library has one in this group of screens.
SMILES,T cruzi growth-1,Pf Dd2 inh,C diff HTS,T cruzi growth-2,T cruzi growth-3,3T3 cytotox,3T3 cytotox 2
COC(=O)[C@H]1[C@H](CO)[C@H]2Cn3c(ccc(C4=CCCCC4)c3=O)[C@@H]1N2Cc1ccccn1,101*,8,0,-20,-4,-4,4
O=C(Cc1ccccc1)N1CCCCN2[C@H](CO)[C@H](c3ccc(C#Cc4ccccc4)cc3)[C@@H]2C1,120*,-24,-1,102*,115*,27,103*
O=C(Cc1ccccc1)N1CCCCN2[C@H](CO)[C@@H](c3ccc(-c4ccccc4)cc3)[C@H]2C1,100*,0,58,?,36,11,105*
O=C(Cc1ccccc1)N1CCCCN2[C@H](CO)[C@H](c3ccc(-c4ccccc4)cc3)[C@H]2C1,10,-12,47,.,.,.,.
COC(=O)[C@@H]1[C@@H](CO)[C@@H]2Cn3c(ccc(-c4ccccc4F)c3=O)[C@H]1N2CC1CCCC1,+,.,-2,68,2,22,42*
N#Cc1ccc(-c2ccc([C@H]3[C@H]4CN(C(=O)Cc5ccccc5)CCCCN4[C@H]3CO)cc2)cc1,46,26,1,.,.,.,.
COc1ccc(C#Cc2ccc([C@@H]3[C@@H](CO)N4CCCCN(C(=O)Cc5ccccc5)C[C@H]34)cc2)cc1,76,-32,6,.,.,.,.
O=C(O)[C@H]1[C@H](CO)[C@H]2Cn3c(ccc(-c4ccncc4)c3=O)[C@@H]1N2C(=O)C1CC1,40,.,.,.,.,.,.
COc1ccc(C#Cc2ccc([C@@H]3[C@H]4CN(C(=O)Cc5ccccc5)CCCCN4[C@H]3CO)cc2)cc1,99*,-46,0,93,103*,3,105*
O=C(Cc1ccccc1)N1CCCCN2[C@H](C1)[C@H](c1ccc(-c3ccccc3)cc1)[C@@H]2CO,41,6,50,.,.,.,.
COc1ccc(C#Cc2ccc([C@@H]3[C@H](CO)N4CCCCN(C(=O)Cc5ccccc5)C[C@@H]34)cc2)cc1,112*,-77,9,101*,105*,22,106*
O=C(Cc1ccncc1)N1CCCCN2[C@@H](CO)[C@H](c3ccc(C#Cc4ccccc4F)cc3)[C@@H]2C1,112*,-42,-7,112*,79,50*,104*
COC(=O)[C@@H]1[C@@H](CO)[C@@H]2Cn3c(cccc3=O)[C@H]1N2C(=O)C1CCC1,27,0,11,.,.,.,.
N#Cc1cccc(-c2ccc([C@H]3[C@@H](CO)N4CCCCN(C(=O)Cc5ccccc5)C[C@H]34)cc2)c1,109*,6,2,111*,81,19,56*
COc1ccc(C#Cc2ccc([C@H]3[C@@H](CO)N4CCCCN(C(=O)Cc5ccccc5)C[C@@H]34)cc2)cc1,87,-34,-1,.,.,.,.
COc1ccc(C#Cc2ccc([C@@H]3[C@@H](CO)N4CCCCN(C(=O)Cc5ccncc5)C[C@H]34)cc2)cc1,111*,-51,1,107*,81,31,106*
CCC(=O)N1[C@@H]2c3ccc(-c4ccc(F)cc4)c(=O)n3C[C@H]1[C@H](CO)[C@H]2C(=O)OC,84,.,8,.,.,.,.
N#Cc1cccc(-c2ccc([C@H]3[C@@H](CO)N4CCCCN(C(=O)Cc5ccccc5)C[C@@H]34)cc2)c1,110*,30,0,103*,77,-5,0
COC(=O)[C@H]1[C@H](CO)[C@H]2Cn3c(ccc(-c4cccc(OC)c4)c3=O)[C@@H]1N2C(=O)c1ccccc1F,-8,-30,3,.,.,.,.
COC(=O)[C@H]1[C@H](CO)[C@H]2Cn3c(ccc(C4=CCCC4)c3=O)[C@@H]1N2S(=O)(=O)c1cn(C)cn1,16,3,-3,.,.,.,.
CC1(CCO)CC(C)(CCc2ccccc2)OO1 (configuration not stated),.,.,-20,.,.,.,.
O=C(Cc1ccncc1)N1CCCCN2[C@H](CO)[C@@H](c3ccc(-c4ccncc4)cc3)[C@H]2C1,116*,17,-7,-13,-11,7,5
O=C(Cc1ccncc1)N1CCCCN2[C@H](CO)[C@H](c3ccc(C#Cc4ccccc4F)cc3)[C@@H]2C1,43,-28,-3,.,.,.,.
O=C(Cc1ccccc1)N1CCCCN2[C@@H](CO)[C@@H](c3ccc(C#Cc4ccccc4)cc3)[C@@H]2C1,106*,-55,-2,100*,102*,120*,105*
C=CCN1C(=S)N[C@@H]2c3ccccc3O[C@@]1(C)[C@@H]2C(=O)OCC,.,.,6,.,.,.,.
SMILES,T cruzi growth-1,Pf Dd2 inh,C diff HTS,T cruzi growth-2,T cruzi growth-3,3T3 cytotox,3T3 cytotox 2
N#Cc1cccc(-c2ccc([C@@H]3[C@@H](CO)N4CCCCN(C(=O)Cc5cccnc5)C[C@@H]34)cc2)c1,67,6,2,.,.,.,.
COc1ccc(-c2ccc([C@@H]3[C@@H](CO)N4CCCCN(C(=O)Cc5ccncc5)C[C@@H]34)cc2)cc1,52,-55,-5,.,.,.,.
N#Cc1cccc(-c2ccc([C@@H]3[C@H](CO)N4CCCCN(C(=O)Cc5ccccc5)C[C@@H]34)cc2)c1,100*,-24,-5,104*,40,-1,57*
O=C(Cc1cccnc1)N1CCCCN2[C@H](CO)[C@H](c3ccc(C#CC4(O)CCCC4)cc3)[C@H]2C1,21,31,0,.,.,.,.
O=C(Cc1cccnc1)N1CCCCN2[C@H](C1)[C@H](c1ccc(C#CC3CC3)cc1)[C@@H]2CO,33,-15,-3,.,.,.,.
COc1ccc(-c2ccc([C@@H]3[C@H]4CN(C(=O)Cc5ccncc5)CCCCN4[C@H]3CO)cc2)cc1,84,-8,-10,.,.,.,.
CN(C)C(=O)[C@H]1[C@H](CO)[C@H]2Cn3c(cccc3=O)[C@@H]1N2CC1CC1,82,7,-4,.,.,.,.
O=C(Cc1ccncc1)N1CCCCN2[C@H](C1)[C@@H](c1ccc(C#Cc3ccccc3F)cc1)[C@@H]2CO,43,-59,-5,.,.,.,.
N#Cc1ccc(-c2ccc([C@H]3[C@@H](CO)N4CCCCN(C(=O)Cc5ccccc5)C[C@H]34)cc2)cc1,80,-21,5,.,.,.,.
N#Cc1ccc(-c2ccc([C@H]3[C@@H](CO)N4CCCCN(C(=O)Cc5ccccc5)C[C@@H]34)cc2)cc1,81,29,-6,.,.,.,.
COC(=O)[C@@H]1[C@@H](CO)[C@@H]2Cn3c(ccc(C4=CCCCC4)c3=O)[C@H]1N2Cc1ccccn1,95,10,2,.,.,.,.
CC(=O)N1[C@@H]2Cn3c(ccc(-c4cccc(C(=O)N(C)C)c4)c3=O)[C@H]1[C@@H](C(=O)O)[C@@H]2CO,.,22,2,.,.,.,.
COC(=O)[C@H]1[C@H](CO)[C@H]2Cn3c(ccc(-c4ccccc4)c3=O)[C@@H]1N2CC1CCCC1,.,-8,-13,.,.,.,.
COC(=O)[C@H]1[C@H](CO)[C@H]2Cn3c(ccc(-c4cccc(OC)c4)c3=O)[C@@H]1N2CC1CC1,60,.,-2,.,.,.,.
